Assay results from PubChem BioAssay (EPA / NIEHS).
Values joined by “and” are separate entries in the source; they are usually repeats but may differ in a detail not shown here. Identical values can stand only once. Records with an inconclusive call do not appear. The source holds several records for some structures; these can differ, active in one and inactive in another. Active and inactive are the calls of the source. The calls were made as follows, unless noted: active = hit-call score of the fitted dose curve at least 0.9, where 1 is the maximum; inactive = score below 0.9.

Assay: CCTE_Shafer_MEA_dev_burst_rate: CCTE's Neural Network Formation Assay for Burst Rate, Shafer Lab (AID 2284042);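 as to AC50: potency for loss of burst rate below DMSO control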
Procedure, shortened: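 Primary rat cortical neurons on PEI-coated 48-well MEA plates (laminin added with cells at plating) (16 electrodes/well), exposed from plating to day 12, dosing renewed at DIV 5 and 9. Burst rate averaged over active electrodes, recorded DIV 5, 7, 9, 12, summarized as AUC; loss versus DMSO.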
With O=C(Nc1ccccc1-c1ccc(Cl)cc1)c1cccnc1Cl the AC50 was 4.18 µM (active) and 3.1 nM (active) and the outcome was “inactive”.
In the case of CCOP(=O)(OCC)Oc1nc(Cl)c(Cl)cc1Cl, the outcome is reported as “inactive”.
For CCOC(=O)C(C)OC(=O)c1cc(Oc2ccc(C(F)(F)F)cc2Cl)ccc1[N+](=O)[O-] (configuration not stated), the outcome was “inactive”.
With CC(C)=CC1C(C(=O)OCc2coc(Cc3ccccc3)c2)C1(C)C (configuration not stated) the outcome was “inactive”.
With COP(=S)(OC)Oc1ccc([N+](=O)[O-])c(C)c1 the outcome was “inactive”.
For C=C(C)CN(CC)c1c([N+](=O)[O-])cc(C(F)(F)F)cc1[N+](=O)[O-], the AC50 was 13.3 µM (active).
With COP(=S)(OC)SCn1nnc2ccccc2c1=O the outcome was “inactive”.
In the case of CCSC(=O)N1CCCCCC1, the outcome is reported as “inactive”.
With CC1(C)C(C=C(Cl)Cl)C1C(=O)OC(C#N)c1cccc(Oc2ccccc2)c1 (configuration not stated) the AC50 was 3.77 µM (active) and the outcome was “inactive”.
For CS(=O)(=O)c1cc(C(F)(F)F)ccc1C(=O)c1cnoc1C1CC1, the outcome was “inactive”.

Assay: CCTE_Shafer_MEA_dev_bursting_electrodes_number: CCTE's Neural Network Formation Assay for Number of Bursting Electrodes, Shafer Lab (AID 2284043; active = hit-call score of the fitted dose curve at least 0.9, where 1 is the maximum;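 as to AC50: potency is for loss of bursting electrodes relative to DMSO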)
Procedure, shortened: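 Primary rat cortical neurons were cultured on PEI-coated 48-well MEA plates (16 electrodes/well) and exposed from plating through day 12, with compound renewed at feeds on DIV 5 and 9. Electrodes bursting ≥1 per 2 min were counted on DIV 5, 7, 9, 12; trapezoidal AUC taken.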
With O=C(Nc1ccccc1-c1ccc(Cl)cc1)c1cccnc1Cl the AC50 was 7.09 µM (active) and the outcome was “inactive”.
For CCOP(=O)(OCC)Oc1nc(Cl)c(Cl)cc1Cl, the AC50 was 852 nM (active) and 6.59 µM (active).
For CCOC(=O)C(C)OC(=O)c1cc(Oc2ccc(C(F)(F)F)cc2Cl)ccc1[N+](=O)[O-] (configuration not stated), the outcome was “inactive”.
With CC(C)=CC1C(C(=O)OCc2coc(Cc3ccccc3)c2)C1(C)C (configuration not stated) the outcome was “inactive”.
With COP(=S)(OC)Oc1ccc([N+](=O)[O-])c(C)c1 the outcome was “inactive”.
For C=C(C)CN(CC)c1c([N+](=O)[O-])cc(C(F)(F)F)cc1[N+](=O)[O-], the AC50 was 16.4 µM (active).
For COP(=S)(OC)SCn1nnc2ccccc2c1=O, the outcome was “inactive”.
For CCSC(=O)N1CCCCCC1, the AC50 was 1.93 µM (active).
In the case of CC1(C)C(C=C(Cl)Cl)C1C(=O)OC(C#N)c1cccc(Oc2ccccc2)c1 (configuration not stated), the AC50 is reported as 6.24 µM (active) and the outcome is reported as “inactive”.
For CS(=O)(=O)c1cc(C(F)(F)F)ccc1C(=O)c1cnoc1C1CC1, the outcome was “inactive”.

Assay: CCTE_Shafer_MEA_dev_burst_duration_mean: CCTE's Neural Network Formation Assay for Mean Burst Duration, Shafer Lab (AID 2284045)
Procedure, shortened: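 Primary rat cortical neurons on PEI-coated 16-electrode MEA wells, exposed from plating through day 12 with compound renewed at DIV 5 and 9; spontaneous activity recorded days 5, 7, 9, 12. Well-mean burst duration collapsed as trapezoidal AUC, fitted for loss versus DMSO.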
For O=C(Nc1ccccc1-c1ccc(Cl)cc1)c1cccnc1Cl, the outcome was “inactive”.
With CCOP(=O)(OCC)Oc1nc(Cl)c(Cl)cc1Cl the outcome was “inactive”.
With CCOC(=O)C(C)OC(=O)c1cc(Oc2ccc(C(F)(F)F)cc2Cl)ccc1[N+](=O)[O-] (configuration not stated) the outcome was “inactive”.
In the case of CC(C)=CC1C(C(=O)OCc2coc(Cc3ccccc3)c2)C1(C)C (configuration not stated), the outcome is reported as “inactive”.
With COP(=S)(OC)Oc1ccc([N+](=O)[O-])c(C)c1 the outcome was “inactive”.
With C=C(C)CN(CC)c1c([N+](=O)[O-])cc(C(F)(F)F)cc1[N+](=O)[O-] the outcome was “inactive”.
For COP(=S)(OC)SCn1nnc2ccccc2c1=O, the outcome was “inactive”.
For CCSC(=O)N1CCCCCC1, the outcome was “inactive”.
With CC1(C)C(C=C(Cl)Cl)C1C(=O)OC(C#N)c1cccc(Oc2ccccc2)c1 (configuration not stated) the outcome was “inactive”.
In the case of CS(=O)(=O)c1cc(C(F)(F)F)ccc1C(=O)c1cnoc1C1CC1, the outcome is reported as “inactive”.

Assay: CCTE_Shafer_MEA_dev_interburst_interval_mean: CCTE's Neural Network Formation Assay for Mean Interburst Interval, Shafer Lab (AID 2284046);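 also: well-mean interburst interval of bursting electrodes as AUC over four recording days; curve fitted for decrease in interburst interval relative to DMSO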
Procedure, shortened: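 Recordings on days 5, 7, 9 and 12 give well-mean interburst interval across actively bursting electrodes, summarized as area under the curve. Cultures: rat cortical neurons, continuous exposure from day 0, compound renewed at feeds; decrease analyzed versus DMSO.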
With O=C(Nc1ccccc1-c1ccc(Cl)cc1)c1cccnc1Cl the AC50 was 2.59 µM (active) and the outcome was “inactive”.
In the case of CCOP(=O)(OCC)Oc1nc(Cl)c(Cl)cc1Cl, the outcome is reported as “inactive”.
For CCOC(=O)C(C)OC(=O)c1cc(Oc2ccc(C(F)(F)F)cc2Cl)ccc1[N+](=O)[O-] (configuration not stated), the outcome was “inactive”.
With CC(C)=CC1C(C(=O)OCc2coc(Cc3ccccc3)c2)C1(C)C (configuration not stated) the outcome was “inactive”.
In the case of COP(=S)(OC)Oc1ccc([N+](=O)[O-])c(C)c1, the outcome is reported as “inactive”.
For C=C(C)CN(CC)c1c([N+](=O)[O-])cc(C(F)(F)F)cc1[N+](=O)[O-], the AC50 was 22.2 µM (active).
In the case of COP(=S)(OC)SCn1nnc2ccccc2c1=O, the outcome is reported as “inactive”.
With CCSC(=O)N1CCCCCC1 the outcome was “inactive”.
In the case of CC1(C)C(C=C(Cl)Cl)C1C(=O)OC(C#N)c1cccc(Oc2ccccc2)c1 (configuration not stated), the AC50 is reported as 3.49 µM (active) and the outcome is reported as “inactive”.
With CS(=O)(=O)c1cc(C(F)(F)F)ccc1C(=O)c1cnoc1C1CC1 the outcome was “inactive”.

Assay: CCTE_Shafer_MEA_dev_network_spike_number: CCTE's Neural Network Formation Assay for Number of Network Spikes, Shafer Lab (AID 2284048);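 also: synchronized bursts across electrodes counted on days 5 7 9 12 and integrated as AUC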;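 as to AC50: fit as a loss of signal meaning fewer network spikes than DMSO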
Procedure, shortened: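 Primary rat cortical neurons were seeded at 1.5 x 10^5 cells/well on PEI-coated 16-electrode MEA wells with laminin, exposed from plating day 0, compound renewed at DIV 5 and 9. Network spikes were recorded on days 5, 7, 9, 12 and summarized as trapezoidal AUC versus DMSO.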
With O=C(Nc1ccccc1-c1ccc(Cl)cc1)c1cccnc1Cl the outcome was “inactive”.
With CCOP(=O)(OCC)Oc1nc(Cl)c(Cl)cc1Cl the AC50 was 2.98 µM (active) and the outcome was “inactive”.
With CCOC(=O)C(C)OC(=O)c1cc(Oc2ccc(C(F)(F)F)cc2Cl)ccc1[N+](=O)[O-] (configuration not stated) the outcome was “inactive”.
In the case of CC(C)=CC1C(C(=O)OCc2coc(Cc3ccccc3)c2)C1(C)C (configuration not stated), the outcome is reported as “inactive”.
For COP(=S)(OC)Oc1ccc([N+](=O)[O-])c(C)c1, the outcome was “inactive”.
In the case of C=C(C)CN(CC)c1c([N+](=O)[O-])cc(C(F)(F)F)cc1[N+](=O)[O-], the AC50 is reported as 23.2 µM (active).
For COP(=S)(OC)SCn1nnc2ccccc2c1=O, the outcome was “inactive”.
For CCSC(=O)N1CCCCCC1, the outcome was “inactive”.
With CC1(C)C(C=C(Cl)Cl)C1C(=O)OC(C#N)c1cccc(Oc2ccccc2)c1 (configuration not stated) the AC50 was 2.98 µM (active) and the outcome was “inactive”.
In the case of CS(=O)(=O)c1cc(C(F)(F)F)ccc1C(=O)c1cnoc1C1CC1, the outcome is reported as “inactive”.

Assay: CCTE_Shafer_MEA_dev_network_spike_peak: CCTE's Neural Network Formation Assay for Mean Number of Electrodes in Network Spike, Shafer Lab (AID 2284049);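 as to AC50: fitted for loss of signal meaning fewer electrodes in network spikes than DMSO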
Procedure, shortened: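 Continuous 12-day exposure of rat cortical cultures, starting at plating, on MEA plates. Endpoint: electrodes participating in network-spike peaks, AUC across DIV 5–12, DMSO as negative control.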
In the case of O=C(Nc1ccccc1-c1ccc(Cl)cc1)c1cccnc1Cl, the AC50 is reported as 9.92 µM (active) and the outcome is reported as “inactive”.
In the case of CCOP(=O)(OCC)Oc1nc(Cl)c(Cl)cc1Cl, the AC50 is reported as 3.32 µM (active) and 9.79 µM (active) and the outcome is reported as “inactive”.
With CCOC(=O)C(C)OC(=O)c1cc(Oc2ccc(C(F)(F)F)cc2Cl)ccc1[N+](=O)[O-] (configuration not stated) the outcome was “inactive”.
With CC(C)=CC1C(C(=O)OCc2coc(Cc3ccccc3)c2)C1(C)C (configuration not stated) the outcome was “inactive”.
In the case of COP(=S)(OC)Oc1ccc([N+](=O)[O-])c(C)c1, the outcome is reported as “inactive”.
For C=C(C)CN(CC)c1c([N+](=O)[O-])cc(C(F)(F)F)cc1[N+](=O)[O-], the AC50 was 18.1 µM (active).
For COP(=S)(OC)SCn1nnc2ccccc2c1=O, the AC50 was 15 µM (active).
With CCSC(=O)N1CCCCCC1 the AC50 was 5.75 µM (active) and the outcome was “inactive”.
With CC1(C)C(C=C(Cl)Cl)C1C(=O)OC(C#N)c1cccc(Oc2ccccc2)c1 (configuration not stated) the AC50 was 11.4 µM (active) and the outcome was “inactive”.
With CS(=O)(=O)c1cc(C(F)(F)F)ccc1C(=O)c1cnoc1C1CC1 the outcome was “inactive”.
